# Screening data (PubChem BioAssay)
# HT1080NT lethal: kills 2HG-producing HT-1080-NT fibrosarcoma cells. HT-1080-NT fibrosarcoma viability, CellTiter-Glo ATP luminescence, 48 h. Potency, µM (highest dose often 46.1 µM), inactives show at the top dose activity, negative = less viability, actives largely listed as cytotoxic. 1.6% of 360,000 active. AID 686970;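 further: NT is the 2HG producing partner of a matched IDH1 knockdown line; potency means the concentration at half of the fitted maximal effect; 0% = DMSO-treated cells and -100% = media-only wells without cells; nearly all actives have a fitted effect of over 55% in size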
#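 Compounds were tested in concentration-response format on HT-1080-NT cells for 48 hours at 37 degrees C. Cell viability came from CellTiter-Glo luminescence; curves were classified by r2, response magnitude and activity.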
# HT1080 IDH1KD tx: toxicity to HT-1080 IDH1 knockdown cells (counter line). HT-1080 IDH1 knockdown viability, ATP luminescence, 48 h. Potency, µM (top dose mostly 46.1 µM), inactives show top-dose activity, negative = toxicity, actives largely listed as cytotoxic. 2% of 360,000 active. AID 686971;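 further: potency means the concentration at half of the fitted maximal effect; 0% = DMSO wells and -100% = cell-free medium wells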
#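 Assay cells: HT-1080 with IDH1 knockdown, 750 per well, RPMI/5% FBS. Exposure: 48 h at 37 °C following 2 h pre-incubation. Read: CellTiter-Glo luminescence; fitted concentration-response, curve class assigned.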
# IL1B secr inh: inhibitors of inflammasome signaling (IL-1 beta secretion) | THP-1 LPS/ATP IL-1B secretion, AlphaLISA, 16 h; stronger effect = lower value | activity change, % at 57.5 µM | 4.7% of 360,000 active; in the data active means activity change below about -50%; inconclusive means mostly about -30% to -49%
#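 Secreted IL-1B measured by AlphaLISA bead assay after 16 h compound exposure of THP-1 cells; compounds (final up to 57.5 uM) added 1 h before LPS (250 ng/mL) and ATP (1.25 mM) stimulation; lower signal means less secretion.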
# DT40 TDP1 CPT: growth inhibition of DT40 Tdp1-/-;hTDP1 cells with camptothecin (screen for TDP1 inhibitors) | AID 686979 | chicken DT40 Tdp1-/-;hTDP1 cells + 20 nM CPT, ATP luminescence, 48 h | Potency, µM (doses to about 46.2 µM), inactives show at the highest dose activity change, negative = growth inhibition, hits mostly inhibitors | 12% of 420,000 active; further: potency means the concentration at half of the fitted maximal effect; nearly all actives have a fitted effect of over 55% in size
#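 Chicken DT40 Tdp1-/- cells complemented with human TDP1, 400 cells/well, exposed to compounds plus 20 nM camptothecin for at least 48 h at 37 C; viability read as ATP content by CellTiter-Glo luminescence.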
# TDP1 cell noCPT: qHTS for Inhibitors of human tyrosyl-DNA phosphodiesterase 1 (TDP1): qHTS in cells in absence of CPT | DT40 Tdp1-/- hTDP1 cells, no CPT, ATP luminescence, 48 h | 15% of 420,000 active | AID 686978, 2013 | Potency, µM (series often up to 46.2 µM), for the others: at the highest dose activity change, negative = growth inhibition, hits mostly inhibitors; further: potency means the concentration at half of the fitted maximal effect; nearly all actives have a fitted effect of over 55% in size
#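 Seeded 400 DT40-hTDP1 cells/well (vehicle DMSO, no 20 nM CPT); pinned compounds; ≥48 hr at 37 °C; CellTiter-Glo luminescence as viability measure.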
# * = called active by the depositor; ? = inconclusive; / = no result shown; ! = not confirmed by another sample; [ ] = another dose, or the depositor's remark. Shown are actives, neighbours in structure and some others; about 19% of the full set was active somewhere. Unless noted, the call rests on the fitted dose curve; in most records, active means well fitted curve in the direction sought with a large enough effect; inconclusive means small, poorly fitted or top-dose-only effect, or another doubt; inactive means no such curve, though single readings can be large; an effect the other way counts as inactive or inconclusive. Unless noted, on the % scale 0 is the no-effect control and ±100 the full control effect.
SMILES,HT1080NT lethal,HT1080 IDH1KD tx,IL1B secr inh,DT40 TDP1 CPT,TDP1 cell noCPT
O=C(NCc1ccco1)c1cc(-c2cccs2)on1,?,?,2,8.9µM*,14µM*
Cc1cc(-c2nc3ncccc3o2)ccc1NC(=O)COc1cc(C)c(Cl)c(C)c1,/,/,/,-5%,2%
O=C(C=C(C(=O)c1ccccc1)c1ccccc1)c1ccccc1,-12%,-15%,?,23µM*,21µM*
Cc1ccc(NC(=O)c2ccc(CSc3ccccn3)cc2)c(O)c1,0%,1%,-12,-20%,?
CC(C)(C)NC(=O)C(c1cccs1)N(CC1CCCO1)C(=O)c1ccc(-c2ccccc2)[nH]1 (centres undefined),-9%,-18%,?,23µM*,21µM*
COc1ccc(C(=O)Oc2ccc(C(c3c(C)[nH][nH]c3=O)c3c(C)[nH][nH]c3=O)cc2)cc1,/,/,/,-10%,-15%
CC(C)(C)c1ccc(-c2csc(NNC3=NCCCCC3)n2)cc1,-2%,?,-61*,?,-90%
CC(C)c1ccc(NC(=O)CN2CCN(c3ccccn3)CC2)cc1,9%,3%,-8,-24%,-11%
COc1ccccc1NC(=O)c1sc2nc3c(cc2c1N)CCCCCC3,/,/,/,?,13µM*
COCc1cc(C)n(CC(=O)N2CCCC2)c(=O)c1C#N,4%,-1%,-1,-19%,17%
CC1(C)C(=O)N(CC(=O)Nc2ccc(OC(F)(F)F)cc2)c2ccccc21,/,/,/,-27%,?
COC(=O)C(Sc1ccc(Cl)cc1)C1SC(=S)N(Cc2ccccc2)C1=O (centres undefined),-16%,?,-26,2.9µM*,2.1µM*
C[C@H](CO)N1C[C@H](C)[C@@H](CN(C)S(=O)(=O)c2cn(C)cn2)Oc2c(NC(=O)Nc3ccc4c(c3)OCO4)cccc2C1=O,4%,5%,-9,-30%,-23%
OC1CCN(c2cc(-c3ccccc3)nc3cc(-c4ccc(F)cc4)nn23)CC1,10%,2%,-8,15%,?
CCOC(=O)c1c(-c2ccc(C)o2)csc1NC(=S)NC(=O)c1ccccc1Br,?,?,0,16µM*,?
CC(C)NC(=O)c1ccc2c(=O)n(C3CCCC3)c(=S)[nH]c2c1,17%,26%,-6,-20%,-14%
COc1ccc(CC(=O)Nc2ccccc2N2CCOCC2)cc1OC,8%,7%,12,7%,-26%
CCOC(=O)N1CCC(N2Cc3cccc(C(=O)Nc4ccc(CC)cc4)c3C2=O)CC1,-12%,-15%,-70*,?,?
CCOC(=O)c1sc(NC(=O)C(CC)Sc2nnc3c4ccccc4n(CC)c3n2)nc1C (centres undefined),7%,7%,40,6.5µM*,?
CN(C)S(=O)(=O)c1cccc(N=c2scc(-c3ccc4c(c3)NC(=O)CO4)n2CC2CCCO2)c1 (centres undefined),?,?,-15,6.5µM*,7.3µM*
O=C(N/N=C/c1cccc(O)c1)c1ccccc1O,-24%,-17%,-15,2%,1%
C[C@H]1CN([C@@H](C)CO)C(=O)CCCn2cc(nn2)CO[C@@H]1CN(C)C(=O)Nc1ccccc1C(F)(F)F,2%,2%,13,5%,-21%
O=C(COC(=O)/C=C/c1ccc(C(F)(F)F)cc1)NC1CCS(=O)(=O)C1 (centres undefined),3%,17%,-1,?,21µM*
Cc1cccc(N2CCN(C(=O)C3CCC(CNS(=O)(=O)c4cccs4)CC3)CC2)c1C (centres undefined),-19%,?,-18,?,13µM*
Cc1cccc(C)c1NS(=O)(=O)c1c(C(=O)N2CCCCC2)c(C)n(C)c1C,14%,9%,-9,-17%,10%
SMILES,HT1080NT lethal,HT1080 IDH1KD tx,IL1B secr inh,DT40 TDP1 CPT,TDP1 cell noCPT
CC1(C)[C@H]2CC=C(CN3CCC(N4CCC(C(=O)N5CCCC5)CC4)CC3)[C@@H]1C2,-7%,-10%,-13,?,?
COc1ccc(-c2cnc3c(NC(C)=O)cc(-c4ccc(S(C)(=O)=O)cc4)cn23)cc1OC,-21%,2%,-26,?,18µM*
O=C1CC[C@@H](CN(Cc2ccccc2)Cc2cn[nH]c2-c2cc3ccccc3o2)N1,?,?,-8,26µM*,16µM*
CCc1nc(-c2ccc(OC)c(OC)c2)cc2cc(OC)c(OC)cc12,3%,2%,-8,16µM*,21µM*
COC(=O)c1ccc(S(=O)(=O)NCCSc2nnc3c4ccccc4n(C)c3n2)cc1,3%,-11%,11,?,15µM*
C[C@@H](CSc1ccccc1)CN1CC[C@H](NC(=O)OCc2ccccc2)CCC1=O,-2%,2%,15,?,10µM*
CC(=O)n1cc(/C=N/NC(=O)c2cccc(O)c2)c2ccccc21,12%,22%,?,2%,0%
COCCOC(=O)C1=C(C)NC(C)=C(C(=O)OC(C)C)C1c1cccc([N+](=O)[O-])c1 (centres undefined),15%,-18%,-21,?,15µM*!
O=C(c1ccc(S(=O)(=O)N2CCCCCC2)cc1)N1CCC(CN2C(=O)c3cccc4cccc(c34)C2=O)CC1,-3%,-13%,?,?,21µM*
Cc1cccc(C(=O)NCCC(=O)Nc2ccc(F)c([N+](=O)[O-])c2)c1,-5%,-5%,-64*,?,?
COc1ccc(/C=C/C(=O)OCC(=O)NC2CCS(=O)(=O)C2)cc1 (centres undefined),-6%,-4%,-6,0%,-21%
CCN(C(=O)COC(=O)c1c2c(nc3ccccc13)/C(=C/c1ccccc1)CC(C)C2)C1CCS(=O)(=O)C1 (centres undefined),?,?,-20,?,13µM*
CCCN1C(=O)SC(CC(=O)Nc2ccccc2)C1=O (centres undefined),26%,11%,-4,23µM*,?
OC(c1cccc(Cl)c1)c1nc(-c2ccc3c(c2)OCO3)cs1 (centres undefined),-26%,?,7,?,?
Cc1onc(-c2ccccc2Cl)c1C(=O)Nc1nnc(C(C)C)s1,-20%,-2%,22,-9%,?
COc1ccc(CN2CCN(c3ncnc4scc(-c5ccc(F)cc5)c34)CC2)cc1,23%,21%,?,16µM*,21µM*
CC(C)=CCC(C)(C)C1OCCN1C(=O)Nc1ccccc1 (centres undefined),1%,10%,-3,?,?
COc1ccc(CC(C)Nc2ccccc2F)cc1 (centres undefined),0%,-2%,-5,-7%,-24%
